{"source": "PubChem BioAssay (Tox21)", "note": "Where a structure was tested more than once in an assay, its records may differ in their call. The source made the active and inactive calls. Entries that show only a call come without a potency. Calls come from the whole dose curve. Potency is the fitted concentration of half-maximal effect."}
{"molecular_target": "Muscarinic acetylcholine receptor M1 (Homo sapiens) (UniProt P11229)", "sequence (P11229 whole entry, looked up)": "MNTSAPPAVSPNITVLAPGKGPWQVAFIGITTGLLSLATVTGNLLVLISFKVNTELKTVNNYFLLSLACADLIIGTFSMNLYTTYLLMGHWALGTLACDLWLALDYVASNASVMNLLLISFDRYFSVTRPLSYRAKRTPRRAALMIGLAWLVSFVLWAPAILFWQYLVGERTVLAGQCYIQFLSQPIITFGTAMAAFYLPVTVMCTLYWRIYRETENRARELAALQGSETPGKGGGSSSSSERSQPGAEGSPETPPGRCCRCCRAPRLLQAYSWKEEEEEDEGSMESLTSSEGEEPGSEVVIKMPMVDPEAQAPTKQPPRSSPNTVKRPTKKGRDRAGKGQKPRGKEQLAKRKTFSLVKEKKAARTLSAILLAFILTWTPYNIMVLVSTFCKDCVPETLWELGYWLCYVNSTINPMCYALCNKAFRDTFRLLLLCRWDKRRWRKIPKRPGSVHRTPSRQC", "assay": "Cholinergic receptor muscarinic 1 (CHRM1) small molecule agonists, cell-based qHTS assay (AID 1963589); note: nearly all actives have a fitted effect of over 35% in size", "conditions": "CHRM1-CHO cells, agonist mode, calcium flux fluorescence; series mostly up to 76.8 µM; activation: at the top concentration", "from_the_text": "National Center for Advancing Translational Sciences [NCATS]\nDivision of Preclinical Innovation [DPI]\nU.S. Environmental Protection Agency [EPA]\nNational Institutes of Environmental Health Sciences [NIEHS]\nNational Toxicology Program [NTP]\nU.S. Food and Drug Administration [FDA]\nThe CHRM1 is a muscarinic receptor. This receptor plays a crucial role in learning and memory processes and has long been identified as a promising therapeutic target for the improvement of cognitive decline in Alzheimer's disease (AD). The CHRM1-CHO cell line stably expressing human muscarinic acetylcholine receptor M1 (CHRM1) can be used for screening agonists and antagonists of interactions between CHRM1 and its ligands. The CHRM1-CHO Calcium Flux Assay is a homogeneous fluorescence-based assay for detecting the intracellular calcium level using FDSS kinetic plate reader system.\nCHRM1-CHO cells were dispensed at 1000 cells/3uL/well in 1536-well black-clear bottom plates using a Multidrop Dispenser. After the assay plates were incubated at a 37 C/5% CO2 incubator for 18 h, 3 uL of Dye Loading Buffer was transferred to the assay plate by a Flying Reagent Dispenser. The assay plates were incubated at 37 C for 1h. For agonist mode, 23 nL of compounds dissolved in DMSO, positive controls or DMSO only was transferred to the assay plate by a pin tool. […] Each test compound was measured at 15 concentrations in three independent runs."}
{"smiles": "CCCCN(CCCC)N=O", "Potency": "inactive"}
{"smiles": "N#CC(Cl)Cl", "activation": "-0.171% (inactive)"}
{"smiles": "[O-][Cl+]O", "activation": "0.195% (inactive)"}
{"smiles": "NCCc1ccc(O)cc1", "Potency": "inactive"}
{"smiles": "O=S(=O)(O)OOS(=O)(=O)O", "Potency": "inactive"}
{"smiles": "CCCCC(CC)C(=O)Cl", "note": "(stereo not given)", "Potency": "inactive"}
{"smiles": "CCC(=O)OC1(c2ccccc2)CCN(C)CC1", "activation": "-0.616% (inactive)"}
{"smiles": "CCN(CC)C(=S)S", "Potency": "inactive"}
{"smiles": "COc1nc(C)nc(NC(=O)NS(=O)(=O)c2ccccc2Cl)n1", "activation": "-0.0717% (inactive)"}
{"smiles": "COCCl", "Potency": "50.9 µM (active) and inactive"}
{"smiles": "CC(C)(C1CCC(O)CC1)C1CCC(O)CC1", "note": "(stereo not given)", "activation": "-0.663% (inactive)"}
{"smiles": "Oc1ccc(Cl)cc1Cc1ccccc1", "Potency": "inactive"}
{"smiles": "CC(C)(c1ccc(OCC2CO2)cc1)c1ccc(OCC2CO2)cc1", "note": "(stereo not given)", "Potency": "inactive"}
{"smiles": "O=C(CBr)c1ccc(O)cc1", "activation": "2.62% (inactive)"}
{"smiles": "CCC(C)(CC)c1cc(NC(=O)c2c(OC)cccc2OC)on1", "Potency": "inactive"}
{"smiles": "CCCCCCCCCCOC(=O)c1ccccc1C(=O)OCCCCCCCCCC", "activation": "-0.129% (inactive)"}
{"smiles": "Cc1ccc2c(C)cccc2c1", "activation": "-0.539% (inactive)"}
{"smiles": "ClCc1ccccc1CCl", "activation": "-0.219% (inactive)"}
{"smiles": "COc1ccccc1OC", "activation": "0.0665% (inactive)"}
{"smiles": "c1ccc2sc(SNC3CCCCC3)nc2c1", "Potency": "inactive"}
{"smiles": "CC(C(=O)c1ccccc1)N(C)C", "note": "(stereo not given)", "activation": "-0.218% [at 35.3 µM] (inactive)"}
{"smiles": "CCOC(=O)N(C)N=O", "activation": "0.332% (inactive)"}
{"smiles": "O=C(NCNC(=O)NC1C(=O)NC(=O)N1CO)NC1C(=O)NC(=O)N1CO", "note": "(stereo not given)", "activation": "-0.0587% (inactive)"}
{"smiles": "c1cc2c3c(cccc3c1)CC2", "Potency": "inactive"}
{"smiles": "O=P(OCC(Br)CBr)(OCC(Br)CBr)OCC(Br)CBr", "note": "(stereo not given)", "Potency": "inactive"}
{"smiles": "COP(N)(=O)SC", "note": "(stereo not given)", "Potency": "inactive"}
{"smiles": "CCCCCCOC(=O)c1ccccc1C(=O)OCCCCCC", "Potency": "inactive"}
{"smiles": "C=CC(=O)OCC(CC)(COC(=O)C=C)COC(=O)C=C", "Potency": "inactive"}
{"smiles": "O=c1n(Cl)c(=O)n(Cl)c(=O)n1Cl", "Potency": "inactive"}
{"smiles": "CCCCCCCCCCCCCCCCn1cc[n+](C)c1", "Potency": "inactive"}
{"smiles": "CC(C)C(C)(N)C#N", "note": "(stereo not given)", "activation": "-0.185% (inactive)"}
{"smiles": "CC(=[OH+])/C=C(/C)[O-].CC(=[OH+])/C=C(\\C)[O-].CC(=[OH+])/C=C(\\C)[O-].[Al]", "activation": "-0.0169% (inactive)"}
{"smiles": "CC(O)CCO", "note": "(stereo not given)", "Potency": "inactive"}
{"smiles": "ClCCOCCCl", "Potency": "inactive"}
{"smiles": "O=[N+]([O-])c1cc(Cl)c(Cl)c(Cl)c1", "activation": "-0.122% (inactive)"}
{"smiles": "CCOC(=O)C(C)OC(=O)c1cc(Oc2ccc(C(F)(F)F)cc2Cl)ccc1[N+](=O)[O-]", "note": "(stereo not given)", "Potency": "inactive"}
{"smiles": "CC1=C(C(=O)Nc2ccccc2)SCCO1", "Potency": "inactive"}
{"smiles": "O=Cc1ccco1", "Potency": "inactive"}
{"smiles": "C=CC#N", "Potency": "inactive"}
{"smiles": "ClCc1ccccc1", "activation": "-0.563% (inactive)"}
